In all, about 1,900 compounds went through this assay and about 240 (13%) were called active. The entries come from a sample that favours actives as a whole. Values without a mark were called inactive.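 Rule for the calls: active = mean inhibition at least 40% at 20 µM, or signal 3 deviations below plate average, so some actives read negative; inactive = the rest.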
target: Prothrombin (Bos taurus) (UniProt P00735); test: bovine thrombin protease inhibition, confirmation, counter-screen for Rpn11 inhibitor project, biochemical, fluorescence polarization, single concentration (AID 602333); conditions: bovine thrombin cleavage of Ub4-pepOG, at 20 µM, hits give high values;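 note: plate controls were thrombin with DMSO for no effect and buffer wells lacking thrombin for full effect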
Sequence (P00735 whole entry, looked up): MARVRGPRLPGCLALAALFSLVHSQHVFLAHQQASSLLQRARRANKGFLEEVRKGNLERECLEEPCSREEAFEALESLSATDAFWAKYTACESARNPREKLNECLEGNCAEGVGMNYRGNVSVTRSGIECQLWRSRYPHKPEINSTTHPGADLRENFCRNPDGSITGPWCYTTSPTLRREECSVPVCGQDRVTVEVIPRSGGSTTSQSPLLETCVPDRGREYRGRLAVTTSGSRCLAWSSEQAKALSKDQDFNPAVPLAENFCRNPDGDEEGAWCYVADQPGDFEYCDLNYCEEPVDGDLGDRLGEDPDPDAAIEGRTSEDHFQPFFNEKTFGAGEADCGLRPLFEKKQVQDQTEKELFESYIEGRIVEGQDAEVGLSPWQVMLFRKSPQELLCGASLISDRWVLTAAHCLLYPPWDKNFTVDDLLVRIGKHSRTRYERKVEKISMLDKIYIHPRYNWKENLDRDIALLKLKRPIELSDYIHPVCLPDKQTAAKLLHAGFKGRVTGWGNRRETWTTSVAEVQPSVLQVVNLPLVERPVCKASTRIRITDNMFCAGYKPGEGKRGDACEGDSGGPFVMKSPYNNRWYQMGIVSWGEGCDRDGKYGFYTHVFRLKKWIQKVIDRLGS

Compound | inhibition
CCN1C(=O)C(=Cc2c(C)n(CC(=O)NCC3CCCO3)c3ccccc23)C(=O)N(CC)C1=S (stereo not drawn) | 53.3% (active)
Cc1cccc(N2C(=O)NC(=O)/C(=C\c3cnn(-c4ccccc4)c3)C2=O)c1 | 6.14%
O=c1[nH]c(=O)n(Cc2ccccc2)c(O)c1/C=N/Nc1c(F)c(F)c(F)c(F)c1F | 12.8%

Source: PubChem BioAssay AID602333 (Sanford-Burnham Center for Chemical Genomics, 2012)
